{"source": "PubChem BioAssay", "key": {"[1]": {"assay": "P. berghei load reduction in hepatocytes – cell-based, HepG2, luciferase luminescence, HepG2 viability, primary screen (AID 624349; in the data active = parasite load remaining mostly below about 12%, no sharp cut-off; inactive = mostly above about 10%;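 also: 100% = mean of DMSO negative control wells on the same plate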)", "settings": "P. berghei liver stage in HepG2, luciferase luminescence, concentration not given here; parasite load remaining: stronger effect = lower value; viability: measured here: HepG2 viability without parasites"}, "[2]": {"assay": "signal quenchers or enhancers, Cy5 substrate/SSB – biochemical, NIH Clinical Collection, E. coli SSB, artefact control for HCV NS3 helicase inhibitor project (AID 743268)", "settings": "Cy5-oligo bound E. coli SSB, fluorescence interference"}, "[3]": {"tested_on": "Hepatitis C virus NS3 helicase", "assay": "blockers of NS3h binding to DNA – biochemical, fluorescence polarization, NIH Clinical Collection, primary screen (AID 743270)", "settings": "NS3 helicase binding to Cy5-dT15 DNA, stronger effect = higher value, concentration not given here"}, "[4]": {"target": "Single-stranded DNA-binding protein (Escherichia coli (strain K12)) (UniProt P0AGE0)", "assay": "SSB-ssDNA binding inhibitors – biochemical, fluorescence polarization, NIH Clinical Collection, counter-screen for HCV NS3 helicase inhibitor project (AID 743271; in the data active = inhibition above about 28%)", "settings": "E. coli SSB-DNA binding, stronger effect = higher value, concentration not given here"}, "[5]": {"assay": "compounds distorting NS3 helicase fluorescence signal – biochemical, NIH Clinical Collection, artefact control for HCV NS3 helicase inhibitor project (AID 743272)", "settings": "fluorescence interference counterscreen, HCV NS3 helicase assay; stronger effect = lower value"}, "[6]": {"tested_on": "Neuropilin-2 / VEGF-C interaction (human)", "assay": "small molecules blocking Neuropilin-2/VEGF-C interaction – biochemical, microplate binding format, z-score (AID 743281)", "settings": "microplate NRP2/VEGF-C binding assay; stronger effect = lower value"}, "[7]": {"assay": "modulation of C. elegans fzo-1 (AID 1259413);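 also: fzo-1 mutant C. elegans worms in liquid wells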", "settings": "C. elegans fzo-1 modulator screen, mean read-out; stronger effect = higher value"}, "[8]": {"assay": "viability loss in pontine glioma line – cell-based, SU-DIPG-XVII, MIPE5.0, CellTiter-Glo, qHTS, dose response (AID 1347060; cut-off not given, nearly all actives have AC50 up to about 26 µM;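 also: cells exposed to compound for 48 hours before viability readout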)", "settings": "CellTiter-Glo ATP luminescence"}, "[9]": {"assay": "viability loss in pontine glioma line – cell-based, SU-DIPG-XIII, MIPE4.0, CellTiter-Glo, qHTS, dose response (AID 1347061; cut-off not given, nearly all actives have AC50 up to about 37 µM;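 also: cells exposed to compound for 48 hours before readout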)", "settings": "CellTiter-Glo ATP luminescence"}, "[10]": {"assay": "viability loss in pontine glioma line – cell-based, JHH-DIPG-1, MIPE4.0, CellTiter-Glo, qHTS, dose response (AID 1347062; cut-off not given, nearly all actives have AC50 up to about 27 µM;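 as to AC50: cells exposed to compound for two days before readout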)", "settings": "JHH-DIPG-1 viability, CellTiter-Glo ATP luminescence"}, "[11]": {"assay": "viability loss in pontine glioma line – cell-based, SU-DIPG-XIII, MIPE5.0, CellTiter-Glo, qHTS, dose response (AID 1347064; cut-off not given, nearly all actives have AC50 up to about 23 µM;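 as to AC50: cells exposed to compound for 48 hours before the viability read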)", "settings": "CellTiter-Glo ATP luminescence"}, "[12]": {"assay": "growth inhibition of DIPG cells – cell-based, MIPE4.0 library, CellTiter-Glo luminescence, qHTS (AID 1347066; cut-off not given, nearly all actives have AC50 up to about 30 µM;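 also: cells exposed to compound for 48 hours before readout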)", "settings": "SU-DIPG-VI viability, CellTiter-Glo ATP luminescence"}, "[13]": {"assay": "JHH-DIPG-1 glioma cell viability, MIPE5.0 library, CellTiter-Glo luminescence, qHTS (AID 1347067; cut-off not given, nearly all actives have AC50 up to about 26 µM;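 also: cells exposed to compound for 48 hours before readout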)", "settings": "JHH-DIPG-1 glioma viability, CellTiter-Glo ATP luminescence"}, "[14]": {"assay": "growth inhibition of DIPG cells – cell-based, MIPE5.0 library, qHTS (AID 1347068; cut-off not given, nearly all actives have IC50 up to about 30 µM;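 as to IC50: cells exposed to compound for 48 hours before viability readout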)", "settings": "SU-DIPG-XXV viability"}, "[15]": {"assay": "viability loss with induced miR-34 in A549 – imaging, A549 dox-inducible miR-34, nuclei and caspase counts, primary screen (AID 1347080;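 active = compounds whose cell count with miR-34 switched on is under 0.7 times the count with it off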)", "settings": "A549 miR-34 inducible, Hoechst nuclei count, 48 h"}, "[16]": {"assay": "chitosan synthesis blockers in C. neoformans – flow cytometry, Cibacron Brilliant Red staining (AID 1347148);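 also: compound exposure lasted three days at 37 degrees C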", "settings": "Cryptococcus neoformans chitosan, stronger effect = lower value; at 10 µM unless noted"}, "[17]": {"assay": "compounds altering HSF1 focus formation in cells – imaging, Selleck Cancer Library (AID 1347162; in the data active = plate-normalised HSF1 focus index below about 0.46)", "settings": "human cells, HSF1 nuclear foci imaging, at 10 µM; SSMD: measured here: HSF1 foci SSMD mean; cell count: measured here: cell number; plate-normalised HSF1 focus index: stronger effect = lower value"}, "[18]": {"assay": "MELAS cybrid and Rieske KO viability enhancers – cell-based, MELAS cybrids, Rieske KO mouse fibroblasts, CellTiter-Glo, primary screen (AID 1508586;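 active = mean z-score across replicates of 1.96 or higher in either the MELAS or the Rieske mutant cell line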;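 also: z relative to plate mean and SD of compound and empty wells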)", "settings": "low glucose"}, "[19]": {"target": "Mitogen-activated protein kinase 7 (Homo sapiens) (UniProt Q13164)", "sequence (Q13164 whole entry, looked up, the tested form may be a part)": "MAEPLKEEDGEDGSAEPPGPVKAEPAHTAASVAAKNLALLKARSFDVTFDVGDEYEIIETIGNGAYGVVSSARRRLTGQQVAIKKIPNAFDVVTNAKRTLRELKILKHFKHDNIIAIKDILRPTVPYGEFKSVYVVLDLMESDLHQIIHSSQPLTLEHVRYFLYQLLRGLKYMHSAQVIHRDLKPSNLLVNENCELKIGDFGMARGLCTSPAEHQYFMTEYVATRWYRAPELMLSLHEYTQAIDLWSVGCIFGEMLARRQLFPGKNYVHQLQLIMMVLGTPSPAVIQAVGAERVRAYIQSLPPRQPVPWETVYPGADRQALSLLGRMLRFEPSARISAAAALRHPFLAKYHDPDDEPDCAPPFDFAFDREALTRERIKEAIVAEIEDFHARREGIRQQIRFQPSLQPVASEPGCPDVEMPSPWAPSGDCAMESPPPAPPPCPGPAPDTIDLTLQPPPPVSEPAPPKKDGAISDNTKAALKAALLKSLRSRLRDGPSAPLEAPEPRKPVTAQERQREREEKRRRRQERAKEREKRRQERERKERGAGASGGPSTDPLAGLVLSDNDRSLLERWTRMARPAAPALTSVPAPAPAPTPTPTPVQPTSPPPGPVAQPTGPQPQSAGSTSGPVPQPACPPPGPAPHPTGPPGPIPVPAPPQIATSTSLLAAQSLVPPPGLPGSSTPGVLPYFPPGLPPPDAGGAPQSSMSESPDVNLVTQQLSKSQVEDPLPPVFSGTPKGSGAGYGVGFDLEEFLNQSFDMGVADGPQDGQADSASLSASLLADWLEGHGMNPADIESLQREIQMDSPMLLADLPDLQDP", "assay": "Gal4-ERK5 driven luciferase induction – cell-based, HTS, primary screen (AID 1508626;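 active = luciferase signal above three times the same-plate solvent-only control wells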;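 also: luciferase driven by Gal4-ERK5 fusion binding five Gal4 sites before minimal TATA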)", "settings": "HeLa Gal4-ERK5 transactivation, 18 h, at 5 µM, stronger effect = higher value"}, "[20]": {"assay": "galactose survival enhancers in mitochondrial complex I cybrids – cell-based, galactose medium, ATP luminescence, primary screen (AID 1645843;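 active = z-score of at least 1.8 in each of two replicates, scored against plate mean and spread of sample wells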;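 also: positive z means more ATP and so rescue of galactose-driven cybrid death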)", "settings": "complex I mutant cybrid cells, 72 h, stronger effect = higher value"}, "[21]": {"assay": "EMT-state selective cytotoxicity in co-culture – imaging, PC-3E GFP, TEM4-18 mCherry, primary screen (AID 1345086;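 active = compounds killing one labelled cell type while sparing the other, by normalised counts and ratio limits, not self-fluorescent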;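 also: cells exposed to compound for 72 h before imaging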;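 as to red/green cell ratio (normalised): normalised mesenchymal count divided by normalised epithelial count so high means epithelial killing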)", "settings": "PC-3E GFP / TEM4-18 mCherry co-culture, imaging cell counts, at 1 µM"}, "[22]": {"assay": "viability loss in pontine glioma line – cell-based, SU-DIPG-IV, MIPE4.0, CellTiter-Glo, qHTS, dose response (AID 1347063; cut-off not given, nearly all actives have AC50 up to about 30 µM;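 also: compound exposure lasted 48 hours before the viability readout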)", "settings": "CellTiter-Glo ATP luminescence"}, "[23]": {"assay": "viability loss in pontine glioma line – cell-based, SU-DIPG-XXV, MIPE5.0, CellTiter-Glo, qHTS, dose response (AID 1347065; cut-off not given, nearly all actives have AC50 up to about 26 µM;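 also: cells exposed to compound for 48 hours before ATP readout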)", "settings": "CellTiter-Glo ATP luminescence"}, "[24]": {"target": "NAD(+) hydrolase SARM1 (Homo sapiens) (UniProt Q6SZW1)", "sequence (Q6SZW1 whole entry, looked up)": "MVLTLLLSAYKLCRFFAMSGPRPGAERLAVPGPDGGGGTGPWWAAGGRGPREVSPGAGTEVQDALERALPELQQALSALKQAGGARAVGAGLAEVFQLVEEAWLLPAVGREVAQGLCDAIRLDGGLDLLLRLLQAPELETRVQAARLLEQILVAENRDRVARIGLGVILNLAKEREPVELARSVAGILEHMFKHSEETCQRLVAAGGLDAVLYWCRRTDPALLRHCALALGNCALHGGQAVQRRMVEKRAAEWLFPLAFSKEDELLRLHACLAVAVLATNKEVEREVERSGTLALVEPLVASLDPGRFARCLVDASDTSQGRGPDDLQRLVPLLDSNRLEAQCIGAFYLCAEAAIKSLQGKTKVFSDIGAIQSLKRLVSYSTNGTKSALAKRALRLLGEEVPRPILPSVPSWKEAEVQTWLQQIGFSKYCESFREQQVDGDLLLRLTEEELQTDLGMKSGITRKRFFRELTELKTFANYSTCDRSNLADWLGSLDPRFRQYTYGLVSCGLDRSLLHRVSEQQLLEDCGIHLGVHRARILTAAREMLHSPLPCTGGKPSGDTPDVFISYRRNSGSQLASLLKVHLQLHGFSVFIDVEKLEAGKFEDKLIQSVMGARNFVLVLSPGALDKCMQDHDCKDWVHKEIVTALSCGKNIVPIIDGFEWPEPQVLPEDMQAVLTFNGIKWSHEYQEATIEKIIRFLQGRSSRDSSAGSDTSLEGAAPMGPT", "assay": "blocking NAD cleavage by SARM1 SAM-TIR – cell lysate, NAD-Glo luminescence (AID 1508614;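 active = compound whose remaining NAD level is above about 45 nM, limit read from the data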)", "settings": "SAM-TIR HEK293T lysate NADase, at 1 µM, stronger effect = higher value"}}, "note": "“And” between values parts separate entries of the source, which are not always exact repeats. Identical values can stand only once. Records with an inconclusive call do not appear. The source made the active and inactive calls. Unless noted, no rule for the calls is given here.", "data": [{"smiles": "COc1cc([C@@H]2c3cc4c(cc3[C@@H](O[C@@H]3O[C@@H]5CO[C@@H](C)O[C@H]5[C@H](O)[C@H]3O)[C@H]3COC(=O)[C@H]23)OCO4)cc(OC)c1O", "values": [{"measurement": "parasite load remaining", "setting": "[1]", "result": "189% (inactive) and 77.5% (inactive) and 87.8% (inactive)"}, {"measurement": "viability", "setting": "[1]", "result": "114% and 71.8% and 103%"}, {"measurement": "fluorescence ratio", "setting": "[2]", "result": "1.02 (inactive)"}, {"measurement": "inhibition", "setting": "[3]", "result": "0.66% (inactive)"}, {"measurement": "inhibition", "setting": "[4]", "result": "2.76% (inactive)"}, {"measurement": "fluorescence ratio", "setting": "[5]", "result": "1.01 (inactive)"}, {"measurement": "z-score", "setting": "[6]", "result": "-1.12 (inactive)"}, {"measurement": "mean signal", "setting": "[7]", "result": "267 (inactive)"}, {"measurement": "AC50", "setting": "[8]", "result": "1660 nM (active)"}, {"measurement": "outcome", "setting": "[9]", "result": "inactive"}, {"measurement": "outcome", "setting": "[10]", "result": "inactive"}, {"measurement": "outcome", "setting": "[11]", "result": "inactive"}, {"measurement": "outcome", "setting": "[12]", "result": "inactive"}, {"measurement": "outcome", "setting": "[13]", "result": "inactive"}, {"measurement": "outcome", "setting": "[14]", "result": "inactive"}, {"measurement": "fold change", "setting": "[15]; stronger effect = lower value, cell number ratio, induced over uninduced", "result": "0.888 (inactive) and 1.07 (inactive)"}, {"measurement": "fold change", "setting": "[15]; measured here: relative caspase fold change +Dox/-Dox", "result": "1.6 and 0.504"}, {"measurement": "cell count", "setting": "[15]; measured here: total cells with miR-34 induction, stronger effect = lower value", "result": "2840 and 3400"}, {"measurement": "cell count", "setting": "[15]; measured here: total cells without miR-34 induction", "result": "3200 and 3170"}, {"measurement": "fold fluorescence", "setting": "[16]", "result": "5.2 [at 85 µM] (inactive)"}, {"measurement": "SSMD", "setting": "[17]", "result": -0.198}, {"measurement": "cell count", "setting": "[17]", "result": 6820}, {"measurement": "plate-normalised HSF1 focus index", "setting": "[17]", "result": "0.99 (inactive)"}, {"measurement": "z-score", "setting": "[18]; MELAS cybrid survival, CellTiter-Glo 48 h, stronger effect = higher value", "result": "-0.423 (inactive) and -1.1 (inactive)"}, {"measurement": "z-score", "setting": "[18]; Rieske KO mouse fibroblast survival, CellTiter-Glo 72 h", "result": "-0.861 and 0.337"}, {"measurement": "luciferase signal", "setting": "[19]", "result": "48 AU (inactive)"}, {"measurement": "z-score", "setting": "[20]", "result": "-2.08 (inactive)"}]}, {"smiles": "COc1cccc2c1C(=O)c1c(O)c3c(c(O)c1C2=O)C[C@@](O)(C(=O)CO)C[C@@H]3O[C@H]1C[C@H](N)[C@@H](O)[C@H](C)O1", "values": [{"measurement": "parasite load remaining", "setting": "[1]", "result": "-0.12% (inactive)"}, {"measurement": "viability", "setting": "[1]", "result": 25.2, "unit": "%"}, {"measurement": "fluorescence ratio", "setting": "[2]", "result": "0.11 (active)"}, {"measurement": "inhibition", "setting": "[3]", "result": "4.36% (inactive)"}, {"measurement": "inhibition", "setting": "[4]", "result": "17.6% (inactive)"}, {"measurement": "fluorescence ratio", "setting": "[5]", "result": "0.41 (active)"}, {"measurement": "z-score", "setting": "[6]", "result": "-0.603 (inactive)"}, {"measurement": "mean signal", "setting": "[7]", "result": "274 (inactive)"}, {"measurement": "red/green cell ratio (normalised)", "setting": "[21]; actives lie on both sides, counts scaled to control wells, 1 = unselective", "result": "2.46 (active)"}, {"measurement": "normalised cell number", "setting": "[21]; measured here: epithelial PC-3E GFP cell survival", "result": 0.19}, {"measurement": "normalised cell number", "setting": "[21]; measured here: mesenchymal TEM4-18 mCherry cell survival", "result": 0.46}, {"measurement": "AC50", "setting": "[8]", "result": "332 nM (active)"}, {"measurement": "AC50", "setting": "[10]", "result": "372 nM (active)"}, {"measurement": "AC50", "setting": "[22]", "result": "833 nM (active)"}, {"measurement": "AC50", "setting": "[11]", "result": "833 nM (active)"}, {"measurement": "AC50", "setting": "[23]", "result": "1180 nM (active)"}, {"measurement": "AC50", "setting": "[12]", "result": "4180 nM (active)"}, {"measurement": "AC50", "setting": "[13]", "result": "2350 nM (active)"}, {"measurement": "IC50", "setting": "[14]", "result": "9340 nM (active)"}, {"measurement": "SSMD", "setting": "[17]", "result": -16.4}, {"measurement": "cell count", "setting": "[17]", "result": 7260}, {"measurement": "plate-normalised HSF1 focus index", "setting": "[17]", "result": "0.155 (active)"}, {"measurement": "remaining NAD", "setting": "[24]", "result": "10 nM (inactive)"}, {"measurement": "luciferase signal", "setting": "[19]", "result": "20 AU (inactive)"}]}]}
